Source: PubChem BioAssay (Columbia University Molecular Screening Center)
TNFa cytotox – cytotoxicity in TNFa-stimulated HUVEC, primary screen, cytotoxicity control for VCAM1 expression modulator project, imaging, Hoechst nuclei count | HUVEC TNFalpha-stimulated, Hoechst cell count | cell count reduction, % at 2 µM | hit rate 0.17% among 93,000;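 active means cell count reduction exceeding the screen mean by over 5 SD, scaled to untreated wells per plate, cut at about 78% in these data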;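 further: cells counted after 24 h of TNF alpha exposure following the 1 h pretreatment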
VCAM1 TNFa inh – inhibitors of TNFa-induced VCAM1 expression, primary screen, imaging, HUVEC, TNFa stimulus, immunofluorescence; HUVEC TNFa-induced VCAM-1 immunofluorescence, high-content imaging; inhibition, % at 2 µM; hit rate 0.48% among 95,000; AID 802, 2007;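 active means inhibition above the batch mean plus 3 SD, with images confirmed as a hit by eye, cut at about 37% in these data; inconclusive means inhibition above that limit but hit not confirmed in images; inactive means inhibition not above that limit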;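 further: 0% = TNF-stimulated DMSO wells and 100% = unstimulated control wells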
cytoskel mod – modifiers of F-actin cytoskeleton organization, primary screen, imaging, HUVEC, phalloidin staining, high-content imaging; HUVEC TNFa F-actin phalloidin imaging; inhibition, % at 2 µM; hit rate 0.18% among 91,000; AID 836, 2007;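 active means inhibition above the batch mean plus 3 SD and confirmed as a hit by visual image inspection, cut at about 30% in these data, passing the limit was not always enough; inconclusive means above the inhibition threshold but rejected on visual inspection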
E-sel TNF inh – E-selectin induction blockers in HUVEC – imaging, immunofluorescence, high content, primary screen. hit rate 0.71% among 120,000. HUVEC TNFa-induced E-selectin immunofluorescence. AID 1246, 2008. inhibition, % at 2 µM;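 active means inhibition above the batch mean plus 3 SD, and confirmed as a hit on visual image review, cut at about 43% in these data; inconclusive means passes the inhibition cutoff but fails visual image review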;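 further: 0% = TNF-stimulated DMSO wells and 100% = unstimulated control wells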
An asterisk follows results filed as active. Shown are actives, neighbours in structure and some others; about 1% of the full set was active somewhere.

Screening CC(c1ccco1)N(C(=O)c1ccc(Cl)s1)c1ccccn1 (stereo not given) returned TNFa cytotox -45, VCAM1 TNFa inh 11 and cytoskel mod -5.
`COc1ccccc1N1CCN(c2cc(N3CCCC3)nc(C)n2)CC1` gave TNFa cytotox 29, VCAM1 TNFa inh 12, cytoskel mod -28 and E-sel TNF inh 100*.
Screening CC(=O)c1c(C)[nH]c(C(=O)CN2C(=O)NC(C)(c3ccc(C)cc3)C2=O)c1C (stereo not given) returned E-sel TNF inh 23.
`Cc1oc2cc3c(C(=O)N4CCN(c5ccccc5)CC4)c(C)oc3cc2c1C(=O)N1CCN(c2ccccc2)CC1` gave TNFa cytotox -34, VCAM1 TNFa inh 15, cytoskel mod 23 and E-sel TNF inh 1.
For COc1cc(NC(=O)c2ccc(COCC(F)(F)F)o2)cc(OC)c1OC the results were TNFa cytotox 21, VCAM1 TNFa inh 50*, cytoskel mod 6 and E-sel TNF inh 16.
`COC(=O)c1ccc(C(=O)Nc2ccc(C(C)C)cc2N)cc1` gave E-sel TNF inh -29.
For CCOc1ccc2[nH]c(=O)c(CN(Cc3ccccc3)C(=O)N3CCCC3)cc2c1 the results were TNFa cytotox -39, VCAM1 TNFa inh 9, cytoskel mod 50* and E-sel TNF inh -2.
COc1cc(C2C(N3C(=O)c4ccccc4C3=O)C(=O)N2c2cccc(C)c2)cc(OC)c1OC (stereo not given) was read as E-sel TNF inh 6.
For COc1ccc(Cn2c(-c3ccc(Br)cc3)c[n+]3ccccc23)cc1 the results were E-sel TNF inh -2.
For O=C(CN1CCc2[nH]c3ccccc3c2C1)N1CCCCC1 the results were TNFa cytotox -30, VCAM1 TNFa inh 26 and cytoskel mod 0.
`COc1ccc(NC(=O)CN(C)CC(=O)Nc2ccccc2SC)cc1` gave E-sel TNF inh 70*.
Screening O=C1CC(c2ccccc2)n2nc(NC(=O)C3CCCO3)nc2N1 (stereo not given) returned TNFa cytotox -11, VCAM1 TNFa inh 11 and E-sel TNF inh 45*.
`Cc1cc(/C=C(\C#N)C(=O)NCCc2c[nH]c3ccccc23)c(C)n1C` gave E-sel TNF inh 13.
For Cn1nc(C(=O)OCC(=O)N2CCc3ccccc32)c2ccccc2c1=O the results were TNFa cytotox 88*, VCAM1 TNFa inh 77* and cytoskel mod -20.
Screening CCCC(C(=O)NC1CCCC1)N(CC1CCCO1)C(=O)c1snc(C(N)=O)c1N (stereo not given) returned TNFa cytotox -13, VCAM1 TNFa inh 14 and cytoskel mod -2.
Screening Cc1ccc(S(=O)(=O)N2CCN(C(=O)C3COc4ccccc4O3)CC2)cc1C (stereo not given) returned TNFa cytotox -10, VCAM1 TNFa inh 6, cytoskel mod 9 and E-sel TNF inh 79*.
COc1ccc(CN2CC(C(=O)NCCC3=CCCCC3)CC2=O)cc1 (stereo not given) was read as TNFa cytotox -32, VCAM1 TNFa inh 6, cytoskel mod -19 and E-sel TNF inh -3.
For C=CCNC(=O)COC(=O)c1ccc(Cl)c(S(=O)(=O)N(Cc2ccccc2)c2ccccc2)c1 the results were E-sel TNF inh -24.
Screening CC1(CC(=O)N/N=C/c2cc3c(cc2Br)OCO3)OCCO1 returned E-sel TNF inh -35.
`Cc1cc(N2CCC(C)CC2)nc(-n2nc(C)cc2C)n1` gave TNFa cytotox 27, VCAM1 TNFa inh -4, cytoskel mod 40* and E-sel TNF inh 1.
`Cc1ccc(C(=O)CSc2nnc(COc3ccc(C#N)cc3)n2-c2ccccc2)cc1` gave TNFa cytotox 8, VCAM1 TNFa inh 96*, cytoskel mod 8 and E-sel TNF inh 4.
For CC(=O)Nc1ccc(S(=O)(=O)n2cnc(C)c2)cc1 the results were TNFa cytotox 98*, VCAM1 TNFa inh 91*, cytoskel mod -9 and E-sel TNF inh 9.
Screening C=C(C)c1cccc(C(C)(C)NC(=O)Nc2ncccn2)c1 returned TNFa cytotox 95*, VCAM1 TNFa inh 99*, cytoskel mod 74* and E-sel TNF inh -52.
Screening Cc1ccc(Cn2ncc3c(N4CCN(C5CCCC5)CC4)ncnc32)cc1 returned E-sel TNF inh 100*.
For COc1ccc(S(=O)(=O)Cc2ccc(C(=O)N3CCOCC3)o2)cc1 the results were E-sel TNF inh 95*.
O=C1CCCc2c1cc(C(=O)NC1CCSC1=O)c(=O)n2-c1ccccc1 (stereo not given) was read as TNFa cytotox 94*, cytoskel mod -66 and E-sel TNF inh -22.
For COC(=O)c1cc(Br)c(=O)n(Cc2cccnc2)c1 the results were TNFa cytotox -8, VCAM1 TNFa inh 9, cytoskel mod -14 and E-sel TNF inh -1.
For COc1ccc(CN2CCCCC2C(=O)Nc2ccc(OC)c(OCC(C)C)c2)cc1OC (stereo not given) the results were TNFa cytotox -10, VCAM1 TNFa inh 97*, cytoskel mod 7 and E-sel TNF inh 6.
Screening Cc1cc2cc(C=C(C#N)C#N)c(Cl)nc2cc1C returned E-sel TNF inh 58*.
C/C(=N/O)c1ccc2c(c1)OCCOCCOc1cc(/C(C)=N/O)ccc1OCCOCCO2 was read as E-sel TNF inh 1.
For O=S(=O)(Cc1cc(NCc2ccccc2)nc(-c2ccccn2)n1)c1ccccc1 the results were E-sel TNF inh -14.
For CCc1c(O)nc(SCC(=O)Nc2ccc3c(c2)CCC3)[nH]c1=O the results were TNFa cytotox -20, VCAM1 TNFa inh 2, cytoskel mod -6 and E-sel TNF inh 3.
For CC1(C)OC(C)(C)/C(=C/Nc2ccccc2)C1=O the results were E-sel TNF inh 6.
COc1ccc(C(=O)C(CO)Oc2ccccc2OC)cc1OC (stereo not given) was read as TNFa cytotox -29, VCAM1 TNFa inh 5, cytoskel mod 3 and E-sel TNF inh 73*.
Screening COc1ccc(C(=O)C(CN2CCOCC2)c2ccccc2)cc1 (stereo not given) returned TNFa cytotox 0, VCAM1 TNFa inh 51* and E-sel TNF inh -24.
For S=c1[nH]nc(-c2ccc3c(c2)OCO3)n1-c1ccccc1 the results were E-sel TNF inh -5.
`Cc1cnc(NC(=O)COc2ccccc2)s1` gave TNFa cytotox -21 and VCAM1 TNFa inh 17.
For NC(=O)CN(c1ccc(Cl)cc1)S(=O)(=O)c1ccccc1 the results were E-sel TNF inh -6.
For COC(=O)C1C(=O)C2=C(CC1C)NC(=O)CC2c1cccc(C)c1 (stereo not given) the results were TNFa cytotox 87*, VCAM1 TNFa inh 77*, cytoskel mod -8 and E-sel TNF inh 9.
For COc1ccc(NC(=O)N2CCn3c2nc2ccccc23)cc1 the results were TNFa cytotox 6, VCAM1 TNFa inh 58*, cytoskel mod -38 and E-sel TNF inh -4.
Cc1ccc(N2CC(C(=O)Nc3ccc(N(C)C)cc3)CC2=O)cc1C (stereo not given) was read as TNFa cytotox 0, VCAM1 TNFa inh -22, cytoskel mod -4 and E-sel TNF inh 5.
CCCOc1ccc(NC(=O)C(=O)NCCCn2ccnc2)cc1 was read as E-sel TNF inh 78*.
Screening CCOc1cc(C(=O)NCCCn2ccnc2)cc(OCC)c1OCC returned E-sel TNF inh 88*.
O=C(CCSc1ccccc1)NCC1CCCO1 (stereo not given) was read as TNFa cytotox -23, VCAM1 TNFa inh 1, cytoskel mod 7 and E-sel TNF inh -20.
Screening O=S(=O)(c1ccc(Oc2ccc(S(=O)(=O)N3CCOCC3)cc2)cc1)N1CCOCC1 returned E-sel TNF inh -1.
For CC(/C=C(\NC(=O)c1ccccc1)C(=O)N=Nc1c(O)[nH]c2ccc(C)cc12)=C\c1ccccc1 the results were TNFa cytotox 1, VCAM1 TNFa inh 22, cytoskel mod -24 and E-sel TNF inh -19.
